# Sampled rows, rich in hits. Any-hit rate of the full collection: about 4.2%.
# PfHsp90 yeast 2 – reduces growth (ATP signal) of yeast expressing P. falciparum Hsp90 | inhibition, % at 9.4 µM | 0.32% of 310,000 active | S. cerevisiae expressing PfHsp90, BacTiter-Glo ATP, 48 h; yeast lacking PDR1 and PDR3 efflux regulators;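 active means every replicate shows inhibition above about 80%, whatever the replicate mean, limit read from the data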;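 further: 0% = DMSO neutral controls and 100% = 20 µM radicicol positive controls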
# tim10-1 inh – growth inhibitors of tim10-1 mutant yeast; S. cerevisiae tim10-1 ts strain growth, BacTiter-Glo, 24 h; inhibition, % at 20 µM; 2.2% of 330,000 active;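 active means inhibition of at least 40%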;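 further: mutant grown at 25 °C; 0% = DMSO wells with yeast and 100% = wells holding no yeast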
# tim23-1 inh – tim23-1 yeast growth inhibition; S. cerevisiae tim23-1 growth, BacTiter-Glo luminescence, 24 h; inhibition, % at 20 µM; 1.3% of 330,000 active;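 active means growth inhibition of the mutant yeast at or above 50%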;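 further: temperature-sensitive mutant grown at 25 °C; plate controls were DMSO-treated mutant yeast for no effect and medium wells lacking yeast for full effect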
# NALP1 yeast inh – blocks the NALP1 inflammasome reconstituted in yeast | AID 2071 | inhibition, % at 10 µM | 0.61% of 280,000 active | S. cerevisiae NALP1/ASC/caspase-1 growth, X-gal OD620, 72 h; in the data active means inhibition mostly above about 24%, no sharp cut-off; inactive means mostly below about 32%
# NALP3 yeast inh – NALP3 inhibition in yeast; Yeast reconstituted NLRP3/ASC/caspase-1, beta-gal luminescence, 24 h; inhibition, % at 10 µM; 0.39% of 330,000 active; AID 2825;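 active means inhibition of 50% or more; inactive means inhibition below 50%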;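 further: plate controls were induced DMSO wells for no effect and uninduced yeast grown without galactose for full effect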
# TIM10 inh – TIM10 yeast growth inhibition; 1.4% of 330,000 active; inhibition, % at 10 µM; S. cerevisiae TIM10 strain growth, BacTiter-Glo luminescence, 24 h;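 active means inhibition of 40% or more at the single tested concentration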;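 further: wild-type TIM10 isogenic control strain grown at permissive 25 °C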
# NALP3 yeast conf – NALP3 inhibition confirmation in yeast; yeast expressing human NALP3, luminescence; inhibition, % at 10 µM; 81% of 1,300 active; shares compounds with NALP3 yeast inh; in the data active means inhibition above about 48%
# Casp1-ASC yeast – caspase-1-ASC yeast counter-screen hit | 66% of 1,000 active | yeast expressing Caspase-1-ASC, luminescence counter screen | inhibition, % at 10 µM | AID 488784 | shares compounds with NALP3 yeast inh
# NALP3 yeast rt – yeast NALP3 inhibition, confirmed on retest | shares compounds with NALP3 yeast inh | yeast expressing human NALP3, luminescence read-out | inhibition, % at 10 µM | 53% of 1,000 active
# tim10-1 confirm – confirmation of tim10-1 mutant yeast growth inhibitors | shares compounds with tim10-1 inh | AID 463213 | inhibition, % at 20 µM | S. cerevisiae tim10-1 ts strain growth, BacTiter-Glo, 24 h | 56% of 7,400 active;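 active means inhibition of yeast growth at or above a set limit in either of two repeat tests at 20 µM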;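 further: tim10-1 mutant grown at permissive 25 °C to find synthetic lethal compounds; 0% = DMSO yeast wells and 100% = medium wells without yeast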
# TIM10 conf – confirmation of TIM10 yeast growth inhibitors; shares compounds with TIM10 inh; S. cerevisiae tim10 strain growth, BacTiter-Glo luminescence, 24 h; inhibition, % at 10 µM; 63% of 4,600 active; AID 463215;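 active means inhibition of yeast growth at or above a set limit in either of two replicates at 10 µM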;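 further: this counterscreen used the strain with wild-type TIM10; 0% = yeast with DMSO and 100% = medium wells lacking yeast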
# tim23-1 conf – tim23-1 yeast growth inhibition, confirmed | S. cerevisiae tim23-1 growth, BacTiter-Glo luminescence, 24 h | shares compounds with tim23-1 inh | inhibition, % at 20 µM | 83% of 4,400 active | AID 463218;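 active means inhibition above about 39% in either of two replicate wells at 20 µM, limit read from the data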;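 further: temperature-sensitive tim23-1 mutant grown at 25 °C; 0% = DMSO wells with yeast and 100% = medium wells without yeast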
# An asterisk follows results filed as active; . = no result shown. Unless noted, no stated cut-off is given here; in the data, active means inhibition above about 50%; inactive means the rest.
SMILES,PfHsp90 yeast 2,tim10-1 inh,tim23-1 inh,NALP1 yeast inh,NALP3 yeast inh,TIM10 inh,NALP3 yeast conf,Casp1-ASC yeast,NALP3 yeast rt,tim23-1 conf,others
CCC(C)NC(=O)[C@H]1N2C(=O)c3c(ccc(OC)c3OC)C2SC1(C)C (stereo not given in full),-7,0,2,20,17,15,.,.,.,.,
COc1cc2oc3ccccc3c(=O)c2cc1OC,-11,43*,63*,10,62*,7,72*,55*,59*,53*,tim10-1 confirm=21
O=C(NCCC1=CCCCC1)c1c(O)nc2sccn2c1=O,.,42*,75*,.,67*,36,79*,48,56*,62*,tim10-1 confirm=1
O=C1/C(=C/c2ccccc2[N+](=O)[O-])COc2ccccc21,-29,25,-37,6,71*,79*,62*,85*,74*,.,TIM10 conf=89*
CCc1ccc(C(=O)Cn2ncc(Cl)c(Cl)c2=O)cc1,0,5,-2,-20,-13,-1,.,.,.,.,
Cc1cc(C(=O)CCl)c(C)n1CCc1ccccc1,.,36,66*,-48,-116,37,25,.,.,16,
O=C(O)c1cccc(N2C(=O)c3cc4cccc(Br)c4cc3C2=O)c1,-86,5,50,11,14,-21,.,.,.,24,
Cc1ccc(N2CC(C(=O)NCCS(=O)(=O)N3CCN(c4ccccc4)CC3)CC2=O)cc1C (stereo not given),26,9,11,2,0,-8,.,.,.,.,
COc1cc(NC(=O)CCc2c(C)[nH]c(=O)c(C#N)c2C)cc(OC)c1,20,-3,-1,16,21,0,.,.,.,.,
O=C(NC(=S)Nc1ccccc1N1CCCC1)c1ccccc1[N+](=O)[O-],-5,.,.,11,.,.,.,.,.,.,
COc1ccc(OCC(=O)c2c[nH]c3ccccc23)cc1,-4,-2,14,8,12,-21,.,.,.,.,
Cn1c2c(c(=O)n(C)c1=O)C(C(F)(F)F)(C(F)(F)F)N=C(c1ccc(Cl)cc1)N2,8,61*,59*,6,54*,33,92*,77*,88*,51*,tim10-1 confirm=59*
COc1cc(CNCCc2ccccc2)ccc1OCc1ccc(Cl)nc1,0,2,7,19,50*,55*,42,46,51*,.,TIM10 conf=-4
CCOc1ccc(NC(=O)CCC(=O)Oc2ccc(C)cc2)cc1,5,2,5,23,-3,2,.,.,.,.,
COc1c[nH]n(C2CCCCC2)c(=O)c1=O,-4,23,40,18,57*,40*,77*,59*,67*,.,TIM10 conf=23
COc1ccc(C(=O)/C=C2/C(=O)Nc3ccccc32)c(OC)c1,-14,50*,70*,-50,69*,68*,82*,76*,80*,-23,tim10-1 confirm=59*;TIM10 conf=67*
C/C(=N\NC(=O)c1ccccc1O)C1C(=O)c2ccccc2C1=O,36,54*,73*,16,87*,73*,92*,92*,84*,79*,tim10-1 confirm=52*;TIM10 conf=70*
O=C(/C=C\Nc1ccccn1)c1ccccc1,-12,11,52*,-5,63*,48*,46*,59*,54*,80*,TIM10 conf=52*
CC1(C)CC(NC(=O)c2cccc(S(=O)(=O)Nc3cccc(Cl)c3)c2)CC(C)(C)N1,.,-10,-10,.,16,-1,.,.,.,.,
c1ccc(-c2ccc(-c3nc(-c4ccccn4)no3)cc2)cc1,27,46*,54*,15,53*,29,50*,47,37,74*,tim10-1 confirm=49*
Fc1ccc(CSc2nnc(-c3cnccn3)n2Cc2ccco2)cc1,.,30,42,7,-123,41*,-21,.,.,.,TIM10 conf=26
O=C(N/N=C/c1ccco1)c1cc2ccccc2o1,10,23,66*,22,64*,41*,74*,64*,63*,64*,TIM10 conf=12
CC1(c2ccc(Cl)cc2)NC(=O)N(CC(=O)Nc2cccnc2Cl)C1=O (stereo not given),2,-21,-30,.,13,1,.,.,.,.,
Cc1cccc(/C=C/c2onc(C)c2[N+](=O)[O-])n1,.,64*,84*,.,89*,68*,63*,96*,77*,71*,tim10-1 confirm=61*;TIM10 conf=78*
O=C(NCCCN1CCCC(O)C1)c1cc(COc2ccc(F)cc2F)on1 (stereo not given),-15,0,2,12,7,6,.,.,.,.,
SMILES,PfHsp90 yeast 2,tim10-1 inh,tim23-1 inh,NALP1 yeast inh,NALP3 yeast inh,TIM10 inh,NALP3 yeast conf,Casp1-ASC yeast,NALP3 yeast rt,tim23-1 conf,others
COc1ccc(/C=C(\NC(=O)c2ccccc2)C(=O)NCc2ccco2)cc1OC,10,-14,3,3,8,5,.,.,.,.,
COc1ccc(CN2CC(C(N)=O)Oc3ccccc32)cc1F (stereo not given),23,-15,-1,-2,12,8,.,.,.,.,
CC(C)(C)c1ccccc1NC(=S)NC1CCCC1,21,32,39,19,39,23,.,.,.,.,
Cc1cc(C)cc(NC(=O)C2CCC(CNC(=O)[C@@H]3Cc4ccccc4CN3)CC2)c1 (stereo not given in full),14,21,10,11,16,0,.,.,.,.,
CN1CCN(c2cc(-c3ccccc3)nc3cc(-c4ccc(F)cc4)nn23)CC1,.,11,55*,5,52*,34,63*,68*,66*,43*,
CCOC(=O)c1cccc(NC(=O)c2cccs2)c1,12,36,57*,14,61*,65*,79*,51*,53*,80*,TIM10 conf=57*
CCOC(=O)c1nn(-c2ccc(F)cc2)c(=O)cc1OCC(=O)Nc1ccc(OCC)cc1,25,7,11,.,17,-2,.,.,.,.,
CN(C)c1ccc(/C=C(\C#N)C(=O)NCc2ccco2)cc1,.,4,11,13,0,15,.,.,.,.,
CC1=NNC(=O)/C1=C\c1cn(-c2ccccc2)nc1-c1cccs1,110*,19,19,65*,54*,88*,74*,.,.,.,TIM10 conf=84*
